In PubChem BioAssay AID588651 (The Scripps Research Institute Molecular Screening Center, 2011):
Activity calls are given as the source filed them. Rule as the data show it: active = inhibition above about 65%; inactive = the rest.

System: Fam108b
Assay: Fam108b inhibition by ABPP, late-stage follow-up, biochemical, gel-based ABPP, recombinant soluble Fam108b, HTS hits, complex proteome (AID 588651);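 also: Fam108b spiked into mouse brain membrane proteome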
Settings: FP-rhodamine labeling in proteome, at 20 µM, active compounds read high

Row | SMILES | inhibition
1 | CSC[C@@H]1NC(=S)N(c2ccc(C)cc2)C1=O | 0% (inactive)
2 | Cc1c(O)ccc(C=NNc2nc(-c3cccnc3)nc3ccccc23)c1O | 85% (active)
3 | O=C(Nc1cccc(-c2csc(Nc3ccc(Cl)cc3)n2)c1)c1cc([N+](=O)[O-])cc(C(F)(F)F)c1 | 65% (active)
4 | Oc1c(Cl)cc(Cl)c(Cl)c1Cc1c(O)c(Cl)cc(Cl)c1Cl | 0% (inactive)
5 | COc1cccc(-n2c(SCc3cc(=O)oc4cc(O)c(O)cc34)nc3ccccc3c2=O)c1 | 10% (inactive)
6 | Oc1ccccc1-c1nc2c3ccccc3c3ccccc3c2[nH]1 | 0% (inactive)
7 | CCc1cc(C(Cc2ccc3ccccc3n2)=NO)c(O)cc1O | 0% (inactive)
8 | O=[N+]([O-])c1ccc(NN=Cc2c[nH]c3ccccc23)c(S(=O)(=O)Nc2ccc(Cl)cc2)c1 | 0% (inactive)
9 | COc1ccc(-c2csc3nc(-c4ccccc4F)oc(=O)c23)cc1 | 95% (active)
10 | COc1ccc(C=NNC(=O)c2ccc(O)cc2)cc1CN1CCCc2ccccc21 | 40% (inactive)
11 | O=C(O)c1ccc(S(=O)(=O)/N=C2\C=C(Nc3ccccc3F)C(=O)c3ccccc32)cc1 | 0% (inactive)
12 | O=C(Nc1ccc(F)cc1)Nc1ccc(N2CCCC2)c(S(=O)(=O)Nc2ccccc2Cl)c1 | 95% (active)
13 | CCOc1cc(/C=C2\C(=O)N(c3nc(-c4ccc(Br)cc4)cs3)N=C2c2ccccc2)ccc1O | 70% (active)
14 | Nc1cc2nsnc2cc1Br | 0% (inactive)
15 | CCN(CC)c1ccc(C2Nc3cccc4cccc(c34)N2)c(O)c1 | 10% (inactive)
16 | Cc1cc(Nc2ccc(Cl)cc2)nc(NCc2ccccc2)n1 | 0% (inactive)
17 | O=C1C(SCCO)=C(SCCO)C(=O)c2ccccc21 | 50% (inactive)

Row | SMILES | inhibition
18 | CC1CCN(S(=O)(=O)c2ccc(C(=O)Nc3ccccc3-c3nc4ccccc4[nH]3)cc2)CC1 | 0% (inactive)
19 | CC(C)(C)c1nc2scc(-c3cccs3)c2c(=O)o1 | 80% (active)
20 | O=C1C(Cl)=C(N2CCC(C(=O)O)CC2)C(=O)c2ccccc21 | 0% (inactive)
21 | O=C1c2ccccc2-c2onc3ccc(NCCCn4ccnc4)c1c23 | 0% (inactive)
22 | Nc1ccc2nc(-c3cccc(-c4nc5ccc(N)cc5[nH]4)c3)[nH]c2c1 | 30% (inactive)
23 | O=S(=O)(c1cc(O)ccc1O)c1cccc2c(S(=O)(=O)c3cc(O)ccc3O)cccc12 | 10% (inactive)
24 | O=c1cc(-c2ccc(O)c(-c3c(O)cc(O)c4c(=O)cc(-c5ccc(O)cc5)oc34)c2)oc2cc(O)cc(O)c12 | 95% (active)
25 | CCCCCCCCCCCCCCCC[n+]1ccc(C=NO)cc1 | 0% (inactive)
26 | Nc1c(S(=O)(=O)c2cccc(Cl)c2)c2nc3ccccc3nc2n1N=Cc1ccc(O)c(O)c1 | 75% (active)
27 | COc1cccc(C=NNc2nc(Nc3ccc([N+](=O)[O-])cc3)nc(N3CCCC3)n2)c1O | 65% (active)
28 | Oc1ccc(C2Nc3cccc4cccc(c34)N2)c(O)c1 | 0% (inactive)
29 | Cc1ccc(C)c(-n2c3nc(=O)[nH]c(=O)c-3cc3cc([N+](=O)[O-])ccc32)c1 | 0% (inactive)
30 | O=C(NN=Cc1ccc(O)cc1)c1cccc(NN=Cc2ccc(O)cc2)c1 | 60% (inactive)
31 | COc1cc2cc(C(=O)NN=Cc3ccccc3Cl)[nH]c2cc1OC | 10% (inactive)
32 | COc1ccc2ccccc2c1C(O)c1nccn1C (centres undefined) | 0% (inactive)
33 | Oc1oc(-c2ccccc2Br)nc1C=Nc1ccccn1 | 90% (active)
34 | COc1ccc(-c2csc3nc(-c4ccccc4OC)oc(=O)c23)cc1 | 80% (active)
